Source: PubChem (several laboratories)
PfM18AAP inh = blocks P. falciparum M18 aspartyl aminopeptidase. inhibition, % at 7.35 µM. recombinant PfM18AAP, H-Glu-NHMec fluorogenic cleavage. hit rate 1.2% among 290,000. AID 1822;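 active means inhibition above the campaign mean inhibition over all tested compounds plus 3 SD, cut at about 28% in these data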;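 further: 0% = plate median of test compound wells and 100% = 2 mM ZnCl2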
IDE inh = cellular human IDE inhibition | P14735 | HEK cells, FAbetaB cleavage, fluorescence polarization | inhibition, % at 5.59 µM | hit rate 0.41% among 320,000 | AID 434962;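 active means percent inhibition above the average of all tested compounds plus 3 SD, set per screening campaign, cut at about 16% in these data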;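 further: IDE supplied by intact live HEK cells; FP after avidin binding of uncleaved biotin substrate so inhibition keeps polarization high; 0% = DMSO wells and 100% = 60 µM reference IDE inhibitor Ii1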
CaV13 ICDI inh = Primary screen for inhibitors of IQ motif and Ca2+-dependent inactivation inhibitor domain binding in CACNA1D, Förster resonance energy transfer in living cells, … | hit rate 0.098% among 340,000 | inhibition, % at 12.3 µM | HEK cells, CFP/YFP FRET ICDI-IQ, plate reader, 10 min; percent FRET-ratio fall versus neutral wells;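 active means mean replicate inhibition of at least 30% and at least 1% of replicates passing that level; inconclusive means only one of the two criteria is met; inactive means neither criterion is met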;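 further: 0% = median of the neutral control wells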
ALR inh = human ALR oxidase inhibition via reduced H2O2 | purified ALR, DTT oxidation, H2O2 HRP-luminol luminescence | AID 485317 | hit rate 3.8% among 290,000 | inhibition, % (concentration not given with the values);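 active means mean replicate inhibition above about 79%, with every replicate also reaching it, limit read from the data; inconclusive means only one of the two criteria met; inactive means mean below limit and not every replicate reaching it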
Target sequence (P55789 whole entry, looked up): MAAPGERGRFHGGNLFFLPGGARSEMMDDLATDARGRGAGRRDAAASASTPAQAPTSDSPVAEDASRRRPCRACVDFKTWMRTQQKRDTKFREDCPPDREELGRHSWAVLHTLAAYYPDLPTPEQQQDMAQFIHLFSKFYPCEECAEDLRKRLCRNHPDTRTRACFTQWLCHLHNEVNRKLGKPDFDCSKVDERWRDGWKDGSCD
PolyA inh = yeast polyadenylation inhibition; S. cerevisiae SKY197-pL101 polyadenylation reporter, beta-gal luminescence; efflux-impaired pdr1/pdr3 knockout yeast; score 100 = 6 SD above DMSO; activity score, % at 12 µM; hit rate 0.02% among 300,000; AID 1875;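 active means lowest replicate activity score at least 50, where 100 means six control SD above control mean; inconclusive means lowest score under 50 but half or more replicates reach 50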;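 further: yeast exposed to compound for 9 h at 30 °C; higher score means more reporter readthrough which indicates perturbed polyadenylation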
IDE cell activ = IDE (human) activation, cell-based; P14735; HEK cells, FAbeta-B cleavage, fluorescence polarization; 0% vehicle, 100% cell-free pure enzyme wells; activation, % at 5.96 µM; hit rate 0.073% among 340,000;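 active means activation above the mean of all tested compounds plus 3 SD, set per screening campaign, cut at about 17% in these data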
Starred values were filed as active, the others as inactive; u = inconclusive; x = no result given. In the library only some 4.1% were active in any assay of this set; here they are far more common.

SMILES	PfM18AAP inh	IDE inh	CaV13 ICDI inh	ALR inh	PolyA inh	IDE cell activ
CN(CC1COc2ccccc2O1)C(=O)c1cccc(S(=O)(=O)N2CCCC2)c1 (centres undefined)	x	3	-6	-9	x	7
CC1(C(=O)NS(=O)(=O)c2ccc(Cl)s2)CCN1C(=O)c1ccccc1CCc1ccccc1 (centres undefined)	x	x	-6	x	x	x
COc1ccc(Cl)cc1C(=O)CSc1nc(N)cc(N)n1	6	-3	-5	94*	x	-1
Cc1cc(OCC(=O)N(Cc2cccs2)C2CCS(=O)(=O)C2)ccc1Cl (centres undefined)	6	3	-7	-16	6	2
O=C(CSc1nccc(=O)[nH]1)Nc1ccc(F)c([N+](=O)[O-])c1	-6	-14	-5	0	0	11
Cn1nnnc1SCC(=O)Nc1nc2c(s1)CCCC2	3	0	-5	-15	11	3
CCc1nnc(SCc2ccc(C(=O)OC)o2)n1N	4	0	-6	97*	-3	1
COC(=O)c1ccc(NC(=O)CSC2=Nc3ccccc3C3CC=NN23)cc1 (centres undefined)	-1	-1	x	97*	-11	1
CCOC(=O)[C@]12CCCC=C1N(Cc1ccco1)C(=O)[C@H](CC(=O)NCCCN1CCCC1=O)C2	x	x	-4	x	x	x
O=C(O)c1ccc(-n2c(-c3cc(-c4ccco4)[nH]n3)n[nH]c2=S)cc1	19	6	-6	96*	5	2
O=C(CCl)Nc1cc(-c2ccccc2)nn1-c1ccccc1	4	4	-4	98*	-6	0
COc1ccc(C=O)cc1CSc1ccccn1	-1	-7	-1	97*	-6	-2
C#CCOCCOCCOCCNc1nc(N2CCN(C(=O)CCCCCCCCCCNC(=O)[C@H]([C@@H](C)CC)n3cc(CCCCCN)nn3)CC2)nc(N2CCN(C(=O)CCCCCCCCCCNC(=O)[C@H](CO)n3cc(CCCCCN)nn3)CC2)n1	x	9	x	-10	x	37*
CCN(CC)S(=O)(=O)c1cccc(C(=O)N/N=C(\C)c2ccc(O)cc2O)c1	7	-10	-7	86*	5	0
O=C(COc1ccc2ccccc2c1)Nc1cccnc1Cl	0	3	-7	1	-26	-3
CC(C)Cn1c(/C=C/c2ccco2)nc2ccccc21	6	0	-16	97*	-10	-1
O=c1cc(/C=C/c2c(F)cccc2Cl)[nH]c2ccccc12	3	9	-18	6	15	-3
OCCN1CCN(C(=S)c2ccc(Br)cc2)CC1	30*	2	-3	-3	-15	7
CC(C)NC(=O)N(C)C[C@@H]1Oc2cc(Br)ccc2S(=O)(=O)N([C@@H](C)CO)C[C@H]1C	x	x	-6	x	x	x
CCCc1cc(C(=O)N2CCCC(Nc3ccc(C)c(C)c3)C2)n(C)n1 (centres undefined)	4	1	-6	98*	-13	4
Cc1ccc(CNC(=O)Nc2cccs2)cc1	15	6	-5	40	-5	1
CC1CN(c2ccc(NC(=S)Nc3ccc(N4CC(C)OC(C)C4)cc3)cc2)CC(C)O1 (centres undefined)	29*	0	-18	97*	-13	0
N#C/C(=C\c1cccnc1)C(=O)Nc1cccc2ccccc12	-15	4	-3	95*	-12	-2
S=c1[nH]nc(Cc2sc(-c3ccccc3)nc2-c2ccccc2)o1	4	1	-4	98*	-5	1
CCc1ccc(O)c(N=Cc2cccc(C)c2O)c1	13	5	-8	7	-3	6
Cc1cccc(NC(=S)Nc2ccc(N3CCOCC3)cc2)c1C	3	2	-5	99*	0	2
CCCC1CCC(c2ccc(/C(N)=N/O)cc2)CC1 (centres undefined)	1	-2	0	94*	-36	2
CC(=O)Nc1ccc(S(=O)(=O)N2CCN=C2SCc2ccccc2C)cc1	2	2	-12	98*	4	6
